# “And” between values parts separate entries of the source, which are not always exact repeats. Equal entries are not always repeated. Where two headings read alike, the source gives them in different places.
# How the values were obtained:
# [1] = test system: T1, YSK4
# T1 construct: gene MAP3K19
# [2] = test system: T2, p38-alpha
# T2 construct: gene MAPK14
# [3] = test system: AAK1; details: concentration: 1 μM, replicates: in singlicate; n = 1
# [4] = test system: ABL1-nonphosphorylated; details: concentration: 1 μM, replicates: in singlicate, n = 1
# [5] = test system: ABL1-phosphorylated; details: concentration: 1 μM, replicates: in singlicate, n = 1
# [6] = test system: TNNI3K
# [7] = test system: T3, VPS34
# T3 construct: gene PIK3C3
# [8] = test system: ZAK
# [9] = test system: TNIK
# [10] = test system: ULK2
# [11] = test system: TYK2(JH1domain-catalytic)
# [12] = test system: ULK1
# [13] = test system: T4, YANK1
# T4 construct: gene STK32A
# [14] = test system: T5, TRKC
# T5 construct: gene NTRK3
# [15] = test system: WNK4
# [16] = test system: T6, p38-beta
# T6 construct: gene MAPK11
# [17] = test system: TYK2(JH2domain-pseudokinase)
# 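Wherever %Inh is given: KINOMEscan kinase panel screen.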
# 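Wherever Kd is given: kd values determined as follow-up on hits from a single-replicate KINOMEscan panel screen.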
compound,measurement,setting,value
COc1ccc(-c2nc3n(c2-c2ccncc2)CCC3)cc1 [SKF-104493],Kd,[1],> 10000 nM
same,Kd,[2],220 nM and 130 nM
same,%Inh,[3],0%
same,%Inh,[4]; 1 µM,51% and 2%
same,%Inh,[5]; 1 µM,20% and 0%
O=C(Nc1ccccc1)Nc1ccc(Oc2ccc3nccn3n2)cc1,Kd,[6],> 10000 nM
same,%Inh,[3],0%
same,%Inh,[4],66%
same,%Inh,[5],18%
CSc1nn2c(=O)cc(N3CCOCC3)nc2n1Cc1cccc(Cl)c1Cl [GSK2347225],Kd,[7],0.72 nM
same,%Inh,[3],7%
same,%Inh,[4],0%
same,%Inh,[5],0%
CCc1nc(-c2cccc(N(C)S(=O)(=O)c3ccccc3)c2)c(-c2ccnc(Nc3ccc(N4CCN(C(C)=O)CC4)nc3)n2)s1 [GSK1645895],Kd,[8],220 nM
same,%Inh,[3],26%
same,%Inh,[4],28%
same,%Inh,[5],7%
NC(=O)c1sc(-n2cnc3ccccc32)cc1OCc1ccccc1F [GSK1024306],Kd,[2],280 nM
same,%Inh,[3],45%
same,%Inh,[4],0%
same,%Inh,[5],0%
Nc1nc(-c2cccnc2)c(-c2ccnc3ccccc23)s1 [GW684083],Kd,[9],> 10000 nM
same,%Inh,[3],57%
same,%Inh,[4],0%
same,%Inh,[5],0%
Fc1ccc(Nc2nccc(-c3c(-c4ccc(Cl)cc4)nn4ncccc34)n2)cc1F [GW829058],Kd,[9],> 10000 nM
same,Kd,[10],> 10000 nM
same,%Inh,[3],0%
same,%Inh,[4],0%
same,%Inh,[5],17%
O=C(CCO)NCCn1ccc2ncnc(Nc3ccc(Oc4cccc(C(F)(F)F)c4)c(Cl)c3)c21,%Inh,[3],0%
same,%Inh,[4],24%
same,%Inh,[5],12%
C[C@@H]1CCN(C(=O)CO)C[C@@H]1N(C)c1ncnc2[nH]ccc12,Kd,[11],110 nM
same,%Inh,[3],8%
same,%Inh,[4],35%
same,%Inh,[5],0%
CCCc1ccc(S(=O)(=O)NC2CCN(c3ccnc(Nc4ccc(OC)cc4)n3)C2)cc1 (stereo not drawn) [GSK1379737],Kd,[12],> 10000 nM
same,%Inh,[3],0%
same,%Inh,[4],0%
same,%Inh,[5],0%
FC(F)(F)c1ccc(-c2cc(-c3c[nH]nc3-c3ccccn3)ccn2)cc1 [GW599550],Kd,[13],> 10000 nM
same,%Inh,[3],24%
same,%Inh,[4],17%
same,%Inh,[5],21%
O=c1cc(N2CCOCC2)nc2n(Cc3cccc(Cl)c3)ccn12 [GSK2296823],Kd,[7],35 nM
same,%Inh,[3],0%
same,%Inh,[4],0%
same,%Inh,[5],7%
CNc1nccc(-c2c(-c3ccc(F)cc3)ncn2C2CCN(C)CC2)n1 [SB-222903],Kd,[2],53 nM
same,%Inh,[3],0%
same,%Inh,[4],34%
same,%Inh,[5],6%
CC(C)N1CCC(n2cnc(-c3ccc(F)cc3)c2-c2ccnc(N)n2)CC1 [SB-223132],Kd,[2],160 nM
same,%Inh,[3],9%
same,%Inh,[4],50%
same,%Inh,[5],19%
Oc1ccc2ncnc(Nc3ccc(OCc4ccccc4)cc3)c2c1 [GI262866],%Inh,[3],0%
same,%Inh,[4],0%
same,%Inh,[5],0%
Clc1ccc(-c2cc(-c3c[nH]nc3-c3ccccn3)ccn2)cc1 [GW681251],Kd,[9],390 nM
same,Kd,[14],> 10000 nM
same,%Inh,[3],2%
same,%Inh,[4],0%
same,%Inh,[5],0%
CCn1c(-c2ccncc2)nc2cnccc21 [SB-735216],%Inh,[3],0%
same,%Inh,[4],26%
same,%Inh,[5],0%
COc1cc2ncnc(Nc3ccc(OCc4ccccc4Br)c(Cl)c3)c2cc1OC.Cl [GI261590],%Inh,[3],15%
same,%Inh,[4],0%
same,%Inh,[5],0%
Cn1ccc2ncnc(Nc3ccc(Oc4cccc(Cl)c4)c(Cl)c3)c21,%Inh,[3],27%
same,%Inh,[4],45%
same,%Inh,[5],15%
Cc1ccc(NC(=O)c2cccc(C#N)c2)cc1-c1ccc(C(=O)Nc2ccncc2)cc1 [GSK1398463],%Inh,[3],73%
same,%Inh,[4],50%
same,%Inh,[5],10%
COc1ccc(Nc2nccc(N3CCC(NC(=O)c4cccc(NC(C)=O)c4)C3)n2)cc1 (stereo not drawn) [GSK1379732],Kd,[15],> 10000 nM
same,%Inh,[3],17%
same,%Inh,[4],0%
same,%Inh,[5],0%
COc1cc2c(Nc3cccc(NC(=O)c4ccccc4)c3)ncnc2cc1OCCCN1CCOCC1 [GSK223810],Kd,[2],440 nM
same,Kd,[16],100 nM
same,%Inh,[3],45%
same,%Inh,[4],41%
same,%Inh,[5],0%
CN1c2ccc(-c3ccc(C(=O)NCCO)cc3)cc2-c2[nH]ncc2S1(=O)=O,Kd,[17],130 nM
same,%Inh,[3],54%
same,%Inh,[4],33%
same,%Inh,[5],15%
Nc1nc(-c2ccccn2)c(-c2ccnc3ccccc23)s1 [GW548057],Kd,[15],> 10000 nM
same,%Inh,[3],1%
same,%Inh,[4],28%
same,%Inh,[5],26%
CN1CCC(n2cnc(-c3ccc(F)cc3)c2-c2ccnc(NC3CCNCC3)n2)CC1 [SB-229482],Kd,[2],220 nM
same,%Inh,[3],7%
same,%Inh,[4],44%
same,%Inh,[5],0%
CCC(CC)(CC)n1cnc2c(N)ncnc21 [SKF-97620],Kd,[9],> 10000 nM
same,%Inh,[3],0%
same,%Inh,[4],27%
same,%Inh,[5],6%
